High-throughput results (PubChem BioAssay)
The list is not random: actives were taken first. Their share in the collection is about 3.8%.
KCNH2 WT inh – blocks the wildtype human KCNH2 potassium channel; Q12809; U2OS, BacMam KCNH2, thallium flux FluxOr; hits give low values; activity change, % at 1.84 µM; actives 0.37% (n = 340,000);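 active = maximum activity change below -70%; inconclusive = maximum activity change between -70% and -50%; inactive = maximum activity change above -50%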; note: % is set by controls: 0 for no effect and ±100 for the full control effect
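U2OS cells transduced with wild-type KCNH2 virus are loaded with FluxOr dye for 45 min, and thallium flux is measured in kinetic reads before and after stimulation buffer. Rate constants are normalized to DMSO controls.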
VDR inhibitor – blocks the human vitamin D receptor; AID 504847; actives 0.93% (n = 400,000); P11473; VDR-SRC2-3 peptide fluorescence polarization, 2 h; Potency, µM, inactives show max response, negative = inhibition, most hits filed as inhibitors; note: potency is the fitted concentration of half-maximal effect; % is set by controls: 0 for no effect and ±100 for the full control effect
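The screen uses fluorescence polarization to detect compounds that interfere with recruitment of the SRC2-3 coactivator peptide to VDR; plates are read after 2 h at room temperature.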
KCNH2 3.1 inh – inhibitors of human KCNH2 3.1 potassium channel isoform; U2OS KCNH2 3.1, thallium flux FluxOr; hits give low values; activity change, % (tested at about 1.8 µM); actives 0.95% (n = 340,000);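 active = maximum activity change below -70%; inconclusive = maximum activity change from -70% to -50%; inactive = maximum activity change above -50%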;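 note: thallium influx rate constant from kinetic fluorescence after stimulation buffer; % is set by controls: 0 for no effect and ±100 for the full control effect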
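U2OS cells transduced with KCNH2 3.1 mutant virus (1.77 x 10^8 /mL, 4 h), plated overnight at 37 C, loaded 45 min with FluxOr dye plus Red40 quencher. Thallium flux rate constant from kinetic reads after stimulation buffer, normalised to controls.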
MBNL1 CUG block – blocks human MBNL1 binding to CUG repeat RNA | Q9NR56 | TR-FRET MBNL1-His/biotin-(CUG)12 binding, 665/545 ratio | Potency, µM (highest dose often 57.5 µM), inactives show top-dose activity change, negative = inhibition, most hits filed as inhibitors | actives 0.036% (n = 280,000); active = well fitted inhibition curve with a large enough effect in the signal ratio, with a control signal flat, not every such curve was filed as active; inconclusive = small, poorly fitted or top-dose-only effect, or effect the other way, or a change in a side signal; inactive = no such curve, though single readings can be large or run the other way; the % refers to the signal ratio; note: potency is the fitted concentration of half-maximal effect; % is set by controls: 0 for no effect and ±100 for the full control effect
Target sequence (Q9NR56 whole entry, looked up): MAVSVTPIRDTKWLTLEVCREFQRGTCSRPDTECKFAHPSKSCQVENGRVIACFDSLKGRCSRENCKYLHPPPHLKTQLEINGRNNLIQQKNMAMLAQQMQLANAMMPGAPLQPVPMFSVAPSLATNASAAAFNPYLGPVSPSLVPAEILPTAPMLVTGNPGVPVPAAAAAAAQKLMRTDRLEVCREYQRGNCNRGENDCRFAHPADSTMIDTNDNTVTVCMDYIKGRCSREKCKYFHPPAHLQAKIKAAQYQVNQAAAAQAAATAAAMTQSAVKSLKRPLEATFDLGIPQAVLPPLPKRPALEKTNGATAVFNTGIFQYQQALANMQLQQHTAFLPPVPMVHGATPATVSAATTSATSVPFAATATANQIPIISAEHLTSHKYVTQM
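Ratiometric TR-FRET (665 over 545 nm, excitation 340 nm) tracks disruption of MBNL1-His/biotin-(CUG)12 complex after 60 min at room temperature, with compounds at 92 nM to 58 uM final.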
CBFb-RUNX1 inh – inhibitors of human CBF-beta and RUNX1 interaction; AlphaScreen CBFb-His/RUNX1-biotin binding, biochemical; Potency, µM (doses to about 59.8 µM), for inactives: at the highest dose activity, negative = inhibition, hits mostly inhibitors; 230,000 tested, under 10 active; AID 1477; note: % of control where 0% means no effect
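Compounds were screened at multiple concentrations against a preformed CBF-beta(His)/RUNX1(biotin) complex (30 nM of each) for 15 min at room temperature, followed by 90 min with nickel and streptavidin beads and AlphaScreen reading.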
PLK1 PBD block – PLK1 (human) polo-box domain binding inhibition | P53350 | Plk1 PBD binding of FITC phosphopeptide, fluorescence polarization | Potency, µM, inactives show max response, negative = inhibition, actives largely listed as inhibitors | actives 2.8% (n = 360,000) | AID 720504; note: potency is the fitted concentration of half-maximal effect; series mostly up to about 57 µM; % is set by controls: 0 for no effect and ±100 for the full control effect; nearly all actives have a fitted effect of over 65% in size
The depositor's hits bear a star; u = inconclusive; x = no result given; ! = not confirmed by another sample; [ ] = remark or other dose. Unless noted, calls come from the whole dose curve; as a rule, active = well fitted curve in the direction sought with a large enough effect; inconclusive = small, poorly fitted or top-dose-only effect, or another doubt; inactive = no such curve, though single readings can be large; an effect the other way counts as inactive or inconclusive.

SMILES | KCNH2 WT inh | VDR inhibitor | KCNH2 3.1 inh | MBNL1 CUG block | CBFb-RUNX1 inh | PLK1 PBD block
O=C(Cl)c1ccccc1F | x | x | x | x | 3%[21.7 µM] | x
O=C(Nc1cc(C(F)(F)F)cc(C(F)(F)F)c1)c1cc(Cl)ccc1O | x | 3% | x | x | u | x
Cc1cc(C)n(-c2ccc(NN=C(C#N)C#N)cc2)n1 | 11 | 28µM* | 4 | u | u | -16%
CCCOc1ccc(C(=O)NC(=S)N2C[C@H]3C[C@H](C2)c2cccc(=O)n2C3)cc1 | 3 | -18% | 2 | 0% | x | 27µM*
O=C1NC(=O)N(Cc2ccco2)C(=O)/C1=C/c1ccc(-c2cccc([N+](=O)[O-])c2)o1 | 0 | 14µM* | 1 | x | x | 0.42µM*
O=C(O)c1ccccc1-c1c2cc(Br)c(=O)cc-2oc2[c]([Hg])c(O)c(Br)cc12 | x | 2.2µM* | x | x | -8%[21.7 µM] | x
S=c1[nH]c2cc(Br)cnc2[nH]1 | 20 | -6% | -9 | -12% | 14% | 13µM*
C[C@@H]1OC=C2[C@@H](O)[C@H]3O[C@H]3C(=O)[C@@]23[C@H]1[C@H]1C2=C([C@@H](O)[C@H]4O[C@@H]4C2=O)[C@@H]3O[C@@H]1C | x | x | x | x | 7%[13.1 µM] | x
S=C=Nc1cccc2ccccc12 | x | x | x | x | -1%[21.7 µM] | x
Cc1cccc(N2C(=O)NC(=O)/C(=C\c3cnc(-c4ccccc4)nc3)C2=O)c1 | -1 | 50µM* | -15 | 3% | -6% | 6µM*
NC(=O)c1cc([N+](=O)[O-])cc([N+](=O)[O-])c1 | 2 | -4% | -4 | x | 16% | -16%
C=CCN1CCC23c4c5ccc(O)c4OC2/C(=N/N=C2\CCC4(O)C6Cc7ccc(O)c8c7C4(CCN6CC=C)C2O8)CCC3(O)C1C5 (stereo unspecified) | x | -12% | x | x | 10% | x
COC(=O)CSc1nc2sc3c(c2c(=O)n1C1CCCCC1)CCN(C)C3 | x | x | x | u | 0% | x
O=C(O)C(Cl)(Cl)Br | x | x | x | x | 10%[21.7 µM] | x
C=C1C(O)C2OC3(CCC(/C=C/C(C)C4CC(C)=CC5(OC(CC(C)(O)C(=O)O)CCC5O)O4)O3)CCC2OC1C(O)CC(C)C1OC2(CCCCO2)CCC1C (stereo unspecified) | x | 13% | x | x | -16%[2.36 µM] | x
C=CCN1CCc2cccc3c2[C@H]1Cc1ccc(O)c(O)c1-3 | 17 | 10µM*! | -20 | -4% | x | 38µM*
CN1C(=O)C(=Cc2cccnc2)C(=O)N(C)C1=O | -6 | u | 22 | -3% | 6% | 17µM*
CCOc1cc(C=C2C(=O)NC(=S)NC2=O)ccc1O | -2 | u | 15 | x | x | 6µM*
CCN(CCCNS(=O)(=O)c1ccc2c(c1)oc(=O)n2C)c1cccc(C)c1 | 2 | u | -9 | -12% | -10% | 24µM*
COCCN(C(=O)CCl)c1c(C)cccc1C | x | 9% | x | x | 10% | x
N#CC(C#N)=Cc1cc(O)c(O)c(O)c1 | x | 22µM* | x | x | -5% | x
COC(=O)[C@@H]1C[C@@]2(O)[C@H](O)[C@H](O)[C@H](O)C[C@H]2N1Cc1cccnc1 | x | x | x | x | 0% | x
CC12CCC3c4ccc(OC(=O)N(CCCl)CCCl)cc4CCC3C1CCC2O (stereo unspecified) | 34 | -4% | -89* | x | x | 2%
Cc1cc(Cc2c(O)[nH]c(=S)[nH]c2=O)ccc1OC(C)C | 5 | 79µM* | -7 | -8% | x | 27µM*
Cc1ccc(CCNC(=O)C2CCCN(Cc3nc(-c4cccc(Cl)c4)oc3C)C2)cc1 (stereo unspecified) | x | 89µM* | x | x | x | x
CCOP(=S)(OCC)Oc1cc(C)oc(=O)c1Cl | -7 | 28µM* | 9 | 5% | -4% | 4.7µM*
O=C(Oc1ccccc1)N(c1ccccc1)c1ccccc1 | -1 | 13% | -4 | 5% | u | -3%
